This excerpt belongs to a sample that is enriched for the strongest signals.
Key:
Assay in all cases: glycan array binding signal (z-score within array); higher = stronger binding
Conditions in all cases: glycan notation: IUPAC condensed, linker removed
[1] = target: Fuc(a1-2)Gal(b1-3)GalNAc(a1-3)[Fuc(a1-2)]Gal(b1-4)GlcNAc
In short: (§1)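 The binding signal is a Z-score computed within each array. Data were drawn from 3228 arrays in the Consortium for Functional Glycomics database, restricted to those with a known protein sequence. Scores were averaged over arrays of the same protein sequence at different concentrations or buffers, and over linkers, and negative values can be taken as non-binding.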

[2] = target: Fuc(a1-2)Gal(b1-3)GlcNAc(b1-3)Gal(b1-4)Glc
In short: as §1

[3] = target: Fuc(a1-2)Gal(b1-3)[Fuc(a1-4)]GlcNAc(b1-3)[Gal(b1-4)GlcNAc(b1-6)]Gal(b1-4)Glc
In short: as §1

[4] = target: Fuc(a1-2)[Gal(a1-3)]Gal(b1-3)GlcNAc(b1-2)Man(a1-3)[Fuc(a1-2)[Gal(a1-3)]Gal(b1-3)GlcNAc(b1-2)Man(a1-6)]Man(b1-4)GlcNAc(b1-4)GlcNAc
In short: as §1

[5] = target: Fuc(a1-2)[Gal(a1-3)]Gal(b1-3)GlcNAc(b1-2)Man(a1-3)[Fuc(a1-2)[Gal(a1-3)]Gal(b1-3)GlcNAc(b1-2)Man(a1-6)]Man(b1-4)GlcNAc(b1-4)[Fuc(a1-6)]GlcNAc
In short: as §1

[6] = target: Fuc(a1-2)[Gal(a1-3)]Gal(b1-3)GlcNAc(b1-3)GalNAc
In short: as §1

[7] = target: Fuc(a1-2)[Gal(a1-3)]Gal(b1-4)GlcNAc(b1-2)Man
In short: as §1

[8] = target: Fuc(a1-2)[Gal(a1-3)]Gal(b1-4)GlcNAc(b1-2)Man(a1-3)[Fuc(a1-2)[Gal(a1-3)]Gal(b1-4)GlcNAc(b1-2)Man(a1-6)]Man(b1-4)GlcNAc(b1-4)GlcNAc
In short: as §1

[9] = target: Fuc(a1-2)[Gal(a1-4)]Gal(b1-4)GlcNAc
In short: as §1

[10] = target: Fuc(a1-2)[GalNAc(a1-3)]Gal(b1-3)GlcNAc(b1-2)Man(a1-3)[Fuc(a1-2)[GalNAc(a1-3)]Gal(b1-3)GlcNAc(b1-2)Man(a1-6)]Man(b1-4)GlcNAc(b1-4)GlcNAc
In short: as §1

[11] = target: Fuc(a1-2)[GalNAc(a1-3)]Gal(b1-3)GlcNAc(b1-3)GalNAc
In short: as §1

[12] = target: Fuc(a1-2)[GalNAc(a1-3)]Gal(b1-4)GlcNAc(b1-2)Man(a1-3)[Fuc(a1-2)[GalNAc(a1-3)]Gal(b1-4)GlcNAc(b1-2)Man(a1-6)]Man(b1-4)GlcNAc(b1-4)[Fuc(a1-6)]GlcNAc
In short: as §1

[13] = target: Fuc(a1-2)[GalNAc(a1-3)]Gal(b1-4)GlcNAc(b1-3)GalNAc
In short: as §1

[14] = target: Fuc(a1-2)[GalNAc(b1-3)]Gal
In short: as §1

[15] = target: Fuc(a1-3)[Gal(b1-4)]GlcNAc(b1-4)Gal(b1-4)[Fuc(a1-3)]GlcNAc(b1-4)Gal(b1-4)[Fuc(a1-3)]GlcNAc
In short: as §1

[16] = target: Fuc(a1-3)[GalNAc(b1-4)]GlcNAc
In short: as §1

[17] = target: Gal(a1-3)Gal(b1-3)[Fuc(a1-4)]GlcNAc(b1-2)Man(a1-3)[Gal(a1-3)Gal(b1-3)[Fuc(a1-4)]GlcNAc(b1-2)Man(a1-6)]Man(b1-4)GlcNAc(b1-4)GlcNAc
In short: as §1

Gal(a1-3)Gal(b1-4)GlcNAc = target: Gal(a1-3)Gal(b1-4)GlcNAc
In short: as §1

[18] = target: Gal(a1-3)Gal(b1-4)GlcNAc(b1-6)GalNAc
In short: as §1

[19] = target: Gal(b1-3)GlcNAc(b1-3)Gal(b1-4)GlcNAc(b1-2)Man(a1-3)[Gal(b1-3)GlcNAc(b1-3)Gal(b1-4)GlcNAc(b1-2)Man(a1-6)]Man(b1-4)GlcNAc(b1-4)GlcNAc
In short: as §1

[20] = target: Gal(b1-3)[Fuc(a1-4)]GlcNAc(b1-3)Gal(b1-3)[Fuc(a1-4)]GlcNAc
In short: as §1

[21] = target: Gal(b1-3)[Fuc(a1-4)]GlcNAc(b1-3)Gal(b1-4)GlcNAc
In short: as §1

Gal(b1-4)Glc = target: Gal(b1-4)Glc
In short: as §1

[22] = target: Gal(b1-4)GlcNAc(b1-3)Gal(b1-4)GlcNAc(b1-3)Gal(b1-4)GlcNAc
In short: as §1

[23] = target: Gal(b1-4)GlcNAc(b1-3)Gal(b1-4)GlcNAc(b1-3)Gal(b1-4)GlcNAc(b1-3)Gal(b1-4)GlcNAc(b1-3)Gal(b1-4)GlcNAc(b1-2)Man(a1-3)[Gal(b1-4)GlcNAc(b1-3)Gal(b1-4)GlcNAc(b1-3)Gal(b1-4)GlcNAc(b1-3)Gal(b1-4)GlcNAc(b1-3)Gal(b1-4)GlcNAc(b1-2)Man(a1-6)]Man(b1-4)GlcNAc(b1-4)[Fuc(a1-6)]GlcNAc
In short: as §1

[24] = target: Gal(b1-4)GlcNAc(b1-3)Gal(b1-4)GlcNAc(b1-3)GalNAc
In short: as §1

[25] = target: Gal(b1-4)GlcNAc(b1-3)Gal(b1-4)GlcNAc(b1-3)[Gal(b1-4)GlcNAc(b1-3)Gal(b1-4)GlcNAc(b1-6)]GalNAc
In short: as §1

Gal3S(b1-4)GlcNAc6S = target: Gal3S(b1-4)GlcNAc6S
In short: as §1

KISKRILTGKK [NK11 (Sus scrofa)]
glycan array binding signal (z-score) [1]: -0.539 | glycan array binding signal (z-score) [2]: 0.203 | glycan array binding signal (z-score) [3]: -0.767 | glycan array binding signal (z-score) [4]: -0.23 | glycan array binding signal (z-score) [5]: -0.614 | glycan array binding signal (z-score) [6]: 0.052 | glycan array binding signal (z-score) [7]: -0.085 | glycan array binding signal (z-score) [8]: 0.702 | glycan array binding signal (z-score) [9]: 0.014 | glycan array binding signal (z-score) [10]: -0.032 | glycan array binding signal (z-score) [11]: 0.052 | glycan array binding signal (z-score) [12]: 0.421 | glycan array binding signal (z-score) [13]: -1.25 | glycan array binding signal (z-score) [14]: -0.608 | glycan array binding signal (z-score) [15]: -0.886 | glycan array binding signal (z-score) [16]: -0.401 | glycan array binding signal (z-score) [17]: -0.06 | glycan array binding signal (z-score) (Gal(a1-3)Gal(b1-4)GlcNAc): -0.302 | glycan array binding signal (z-score) [18]: -0.147 | glycan array binding signal (z-score) [19]: -0.818 | glycan array binding signal (z-score) [20]: -0.425 | glycan array binding signal (z-score) [21]: 3.41 | glycan array binding signal (z-score) (Gal(b1-4)Glc): -0.144 | glycan array binding signal (z-score) [22]: -0.612 | glycan array binding signal (z-score) [23]: -0.483 | glycan array binding signal (z-score) [24]: 2.91 | glycan array binding signal (z-score) [25]: 3.55 | glycan array binding signal (z-score) (Gal3S(b1-4)GlcNAc6S): 3.4
